These results are taken from PubChem BioAssay AID1508600 (Functional Genomics Laboratory (NCATS/FGL), 2020).

The campaign covered roughly 53,000 sequences. About 3,700 (7%) were called active.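 How the source made its calls: active means gene knockdowns whose robust z-score for IL-1 alpha signal is at least 2 or at most -2, so actives lie on both sides; inactive means the rest.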 Shown is part of a subset that was picked to be rich in actives.

This experiment in a line: Components of the Cytosolic LPS Sensing Pathway: Gene Identification via Genome-wide siRNA Screen.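 Further: robust z of the log signal after scaling to non-targeting control siRNA wells of the plate.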 To be noted: RAW264.7 macrophages, IL-1a HTRF, actives lie on both sides, screened at 100 nM (by protocol), cells primed 5 h with Pam3CSK4 first. The procedure, abridged: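 IL-1a HTRF of supernatants after 24 hour LipidA transfection of Pam3CSK4-primed (5 hours) RAW264.7 cells, 48h post-siRNA transfection (100 nM). Scores: percent of plate negative-control median, then log-based robust z-score.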
On the technique in general: Time-resolved FRET reads energy transfer from a long-lived donor to a nearby acceptor.
As to GCAGGUUCACGACACCAACTT against Sv2a, the z-score was -1.35 (inactive).

CCUGCACACCAAGUAUCUGTT against Ccl6: the z-score is -0.252 (inactive).

On to GGUCUUACCAACAGAACCCTT against Rad51ap1, for which the z-score was 1 (inactive).

With CGAUGUUGAGGGAUUAUCUTT against Tstd2, the z-score was -2.25 (active).

Turning to GGUUUUGGACCAGAUGAGCTT against Abi3, the z-score was 0.0276 (inactive).

Consider GGUCUUUAGCAGAGAAAAUTT against Zfp420, for which the z-score is -0.201 (inactive).

On to GGCCUACCUUACCCUAAGATT against Adam32, for which the z-score was 0.513 (inactive).

Regarding GAGUGUCUUGAACACAGCCTT against Olfr635, the z-score is -0.0711 (inactive).

Regarding GCGAUUGAGCAGUGAAUAATT against Fam216b, the z-score was 1.06 (inactive).

As for GGAACAGAUAACAUUAUGGTT against Cpeb3, the z-score was 2.79 (active).

Regarding GCAGGAGAACUUUUUUAGUTT against Hus1, the z-score was -1.01 (inactive).

Turning to GGUUGUUUCCAGUAUUCUGTT against Apc2, the z-score was 1.18 (inactive).

Consider GGGUUUCAACGGCUGUGACTT against Mef2d, for which the z-score was -2.73 (active).

As to GCCUCUGUUCCAUCUUGGATT against F830104G03Rik, the z-score was 1.61 (inactive).

For CGCUGAAGUCUUUUCACAATT against Baiap2, the z-score was 0.286 (inactive).

As to AACUCCCUCCCUGUUGUAGTT against A4galt, the z-score is -0.361 (inactive).

Regarding CCUAGUAGCCGAGAAACAUTT against Olfr1137, the z-score is -0.705 (inactive).

GGCCGAGAAGAUCAAAGCATT against Mrpl12: the z-score is -0.116 (inactive).

With GCUACUCUUUGUCUCAUGUTT against Hexb, the z-score was -0.826 (inactive).

As to GUUCACACACGAAUUUGACTT against H2-Oa, the z-score was -2.32 (active).

Turning to GCGAGAGCUAAAGUAAAAUTT against Egln1, the z-score is -0.671 (inactive).

Consider GGAGAUCUAUGACAAGAAATT against Idh1, for which the z-score was -0.376 (inactive).

GGAAGGUGAUGAAGGAUCGTT against Fam118a: the z-score is 0.0491 (inactive).

Regarding GGCCAUACGCAAGCUCAAGTT against Rtl5, the z-score was -2.96 (active).

Consider GGAGAUGGUCUCAUUAAGCTT against Psmd13, for which the z-score was -1.25 (inactive).

For the sequence GGCUUAUGUUUGCUUUGUUTT against Piwil1, the z-score was 0.0916 (inactive).

GGGUAAGUAUUGAACUCAUTT against Slc10a1: the z-score is 1.06 (inactive).

Take CGCCAGCAGAACUCAAAUATT against Gm11992: the z-score was 0.623 (inactive).

On to GGAGCGAAGUGAUGAAUAATT against Prph2, for which the z-score is 0.0677 (inactive).

As to CGGUUUUGUCAAAGCCCUGTT against Junb, the z-score was 0.322 (inactive).

Regarding GGACUACAUGCUCACGUUATT against Ccm2, the z-score was 2.07 (active).

On to GGUGCUUCACAGAAUGUGUTT against Olfr784, for which the z-score was -1.8 (inactive).

For the sequence GGCUAUCUGAUUUUUGUUGTT against Nlrp3, the z-score was -0.0259 (inactive).

For GGCAGAAAUUUGGAUACCATT against Plekha4, the z-score was 2.1 (active).

On to GCUUGGUGGGUUUGUUGAUTT against Slc28a1, for which the z-score is -0.113 (inactive).

As to GCCAGCAUAAAUAUACUUUTT against Apol10a, the z-score was -0.0597 (inactive).

For GUGAAGGCCCAUGGCAAGATT against Hbb-b1, the z-score was -0.235 (inactive).

With GGAUGUUAAAAUUGCCCUGTT against Olfr911-ps1, the z-score was 0.896 (inactive).

As to “GGAAAUUGGAGAUUUUUCCTT against Ccdc54”, the z-score is -1.02 (inactive).

Turning to GGUAUGCACUCACACCAGATT against Mus81, the z-score was 0.73 (inactive).

With GGAUGUGAAUGAGUGUGAGTT against Fbln7, the z-score is 0.368 (inactive).

With GCGGUUUCUUACCAAUAACTT against Cyp1a2, the z-score was 0.984 (inactive).

Take GGAUGAAGUUCUUUUUCAATT against Pdcd11: the z-score is 2.28 (active).

With GCAGAGAGAUACAUUAAAGTT against Adam10, the z-score was 1.16 (inactive).

As to GCCUUAGGCAUUUAGAUUUTT against Zbed4, the z-score is 1.33 (inactive).

As to GGAAGUUAGCUCCUAAAUATT against Pirt, the z-score is -0.383 (inactive).

As for GGACACAACAAGUCUUAUGTT against Prg2, the z-score was -0.876 (inactive).

Regarding GCCUGUUGCUAUGAAUGGUTT against Zfp597, the z-score was -0.353 (inactive).

For the sequence GACCACUUCCUUCUAUGCCTT against Slc35c1, the z-score is -2.07 (active).

GGCACACCUUUUGUUAGUGTT against Ywhag: the z-score is -1.94 (inactive).

As to GGUUCUUGUUUUUACCCGCTT against Fam187b, the z-score is 1.19 (inactive).

Consider GGCCAUUGCCUCUUCUACUTT against Plekha4, for which the z-score was -0.225 (inactive).

As for GGAGUAAACCUACUGCUCATT against Esam, the z-score is 2.14 (active).

Consider GGAAGAACUUCAGAAUGCATT against Slirp, for which the z-score is -0.627 (inactive).

For GCCGUAGGUUAGAGAAUCGTT against Nxnl1, the z-score was -0.348 (inactive).

For GGAGGAAUACCAGGAAUACTT against Sncb, the z-score was 0.33 (inactive).

Take GGACAAGAAGGCAAAUUAGTT against Arhgap9: the z-score was 0.366 (inactive).

Take GGUAAUAACCCUUAAUAAGTT against Akirin2: the z-score was 0.572 (inactive).

With CCCAAUAUGUUAGACCCUGTT against Slc16a8, the z-score was 0.448 (inactive).

As to GGAGUUUGCCAGUGAAUUUTT against Ptpn22, the z-score is -0.603 (inactive).

Take CCUUAUUGAGACGAAUACGTT against Fastkd1: the z-score is -0.958 (inactive).

As for GCCGUUUGUACCUUGUCAGTT against 4933430I17Rik, the z-score is -3.01 (active).

With GGUGGCUCAGAAAUCCUAUTT against Rbpjl, the z-score is -0.206 (inactive).

Turning to GCUCUGUUGUGGAUGCAAUTT against Lonrf2, the z-score is 0.859 (inactive).

As for GGUCUCUUCAUGAUGGAUGTT against Akt1s1, the z-score is 0.731 (inactive).

Regarding GCUCAUCUCCUUGAAUUCATT against Agbl5, the z-score is 0.31 (inactive).

Take GGAGAGAAGAUCAUUUCAATT against Ncam2: the z-score was 2.38 (active).

As for CCUAAUGGUUCAGGAUACGTT against Pcdhb5, the z-score was -0.641 (inactive).

Take GGCUUUUGAAAAGUUCACATT against Rnf32: the z-score was -2.05 (active).
